# Screening results (PubChem BioAssay)
# Sampled rows, rich in hits. Any-hit rate of the full collection: about 2.4%.
# D2 PAM-1 = potentiates the human D2 dopamine receptor allosterically; DiscoveRx D2 beta-arrestin cells, luminescence, 90 min; 100% = 57 uM dopamine signal; AID 624464; P14416; potentiation, % (no concentration beside the values); 0.23% of 360,000 active; in the data active = potentiation above about 50%
# Target sequence (P14416 whole entry, looked up): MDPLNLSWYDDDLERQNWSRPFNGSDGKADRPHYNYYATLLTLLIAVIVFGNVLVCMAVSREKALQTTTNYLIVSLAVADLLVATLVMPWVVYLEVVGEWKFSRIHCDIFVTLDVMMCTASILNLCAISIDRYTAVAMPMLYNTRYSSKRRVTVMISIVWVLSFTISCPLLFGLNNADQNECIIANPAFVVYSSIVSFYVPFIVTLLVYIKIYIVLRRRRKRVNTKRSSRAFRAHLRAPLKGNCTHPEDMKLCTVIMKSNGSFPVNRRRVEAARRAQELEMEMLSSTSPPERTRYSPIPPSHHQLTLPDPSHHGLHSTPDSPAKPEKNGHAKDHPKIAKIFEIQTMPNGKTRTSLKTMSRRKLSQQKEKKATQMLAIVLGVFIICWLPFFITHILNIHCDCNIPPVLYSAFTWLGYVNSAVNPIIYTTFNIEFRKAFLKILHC
#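 PathHunter beta-arrestin assay in DiscoveRx D2 cells. Compounds were added with an EC20 of dopamine (50 nM final) for 90 min at 37 deg C. Luminescence was read 1 h after detection reagent, with 57 uM dopamine as the EC100 control.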
# D2 ag-1 = agonists of human D2 dopamine receptor | P14416 | HEK293 T-REx D2 cells, calcium flux agonist mode | activation, % at 2 µM | 0.53% of 340,000 active | AID 485358;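 active = activation over 3 SD above normal in the single-dose calcium agonist read, cut at about 30% in these data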; also: 0% is about no effect
#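 Calcium-flux readout, 1 cycle/sec over 180 s following compound pin transfer, in inducible HEK293 Trex D2 cells (force-coupled); dopamine controls included. Positive calcium responses during this window marked compounds as potential agonists.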
# D2 antagonist = antagonizes the human D2 dopamine receptor; inhibition, % at 10 µM; AID 485344; P14416; HEK293 TREx D2 cells, calcium flux, dopamine EC80; 2% of 340,000 active; in the data active = inhibition above about 30%; inactive = below that, where a call was filed; also: 0% is about no effect
#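 Read-out: kinetic calcium fluorescence (1 cycle/s) in inducible HEK293 T-REx D2 cells after an EC80 dopamine addition that followed 180 s compound preincubation. Loss of the dopamine response indicates antagonism.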
# D2 PAM-2 = D2 dopamine receptor (human) potentiation; P14416; HEK293 T-REx D2, calcium flux, EC20 dopamine potentiation; potentiation, % at 10 µM; 0.34% of 340,000 active; AID 485347;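 active = potentiation over 3 SD above the plate norm, cut at about 30% in these data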; also: 0% is about no effect
#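 Primary screen. Calcium kinetics in induced HEK293 T-REx D2 cells: compound pre-addition 180 s, EC20 dopamine, 180 s more.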
# D2 ag-2 = activates the human D2 dopamine receptor; AID 624465; P14416; activation, % (no concentration beside the values); DiscoveRx PathHunter D2 beta-arrestin, luminescence, 90 min; 100% = 57 uM dopamine signal; 0.084% of 360,000 active; in the data active = activation above about 40%
#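 Agonist mode: compounds alone added to overnight-plated D2 PathHunter cells for 90 min at 37 C, with 57 uM final dopamine (EC100) defining full response. Beta-arrestin recruitment detected by chemiluminescent reagent, read after 1 h at ambient temperature.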
# Active calls of the source: *; ? = inconclusive; . = no result shown.
SMILES,D2 PAM-1,D2 ag-1,D2 antagonist,D2 PAM-2,D2 ag-2
O=C(Nc1cccc([N+](=O)[O-])c1)C1CC(=O)N(C2CCCCC2)C1 (stereo unspecified),-24,-1,31*,-18,-3
COCCN1C(=O)c2ccc(C(=O)O)cc2C1=O,-5,0,-4,39*,-2
O=C(NCCc1ccccc1)C1CCN(S(=O)(=O)c2cccc3nsnc23)CC1,-19,-1,-14,2,-1
N#Cc1c(NC(=O)/C=C/c2ccco2)sc2c1CCCC2,-34,0,57*,-22,-5
Cc1occc1C(=O)N/N=C/c1ccccc1[N+](=O)[O-],-2,0,35*,7,-2
O=[N+]([O-])c1cccc(-c2nnc(C34CC5CC(CC(C5)C3)C4)o2)c1,-6,0,-7,-6,-3
CCCSc1nnc2[nH]c(=O)cc(C)n12,.,7,.,-6,.
O=C(CCc1ccccc1)NC(=S)Nc1cccc(Br)c1,80*,0,-5,6,?
O=C(NCC1CCCO1)c1cccc(S(=O)(=O)N2CCCCC2)c1 (stereo unspecified),8,0,31*,4,-1
O=C(O)CNC(=O)c1ccc(NC(=O)/C(=C/c2ccccc2)NC(=O)c2ccco2)cc1,-11,1,3,3,-6
COc1ccc(OC)c(CN2CCCC(C(=O)c3ccccc3SC)C2)c1 (stereo unspecified),-20,0,51*,-18,-4
CCCN1CCN(CCNC(=O)Nc2cc(OC)cc(OC)c2)CC1,.,-1,.,-12,.
Clc1ccc2c(c1)-n1cc(-c3ccccc3)nc1CO2,.,1,.,18,.
Nc1c(C(=O)Nc2ccccc2)nnn1Cc1ccc(F)cc1Cl,.,11,.,-6,.
C[C@@H]1CN([C@@H](C)CO)C(=O)c2cc(Br)cnc2O[C@H]1CN(C)Cc1ccccc1C(=O)O,5,.,.,.,-8
O=C(CNC(=O)c1ccc2c(c1)OCCO2)N/N=C/c1ccco1,-4,0,4,5,-2
COc1ccc(-c2nc(CSCC(=O)N3CCN(C)CC3)c(C)o2)cc1OC,-1,1,40*,-2,-3
COc1ccccc1-n1c(SCC(=O)Nc2nnc(C)s2)nc2c(c1=O)SCC2,0,1,6,31*,1
Cc1ccc(SCCC(=O)OC(C)C(=O)Nc2ccccc2)cc1 (stereo unspecified),-12,-1,4,-7,-1
COc1ccccc1CNC(=O)C1CCN(S(=O)(=O)c2ccc(N3CCCC3=O)cc2)CC1,0,1,37*,5,-1
COc1cc(F)ccc1-c1csc(C(NC(C)=O)c2cccc(F)c2)n1 (stereo unspecified),-6,.,.,.,1
COC(=O)[C@H]1[C@H](c2ccccc2)[C@H](C(=O)OC)O[C@H]1c1ccccc1,-9,.,.,.,-5
COc1cc(OC)cc(C(=O)NC(=S)Nc2nc(-c3cc4ccccc4o3)cs2)c1,-25,0,-2,-9,-2
OC(COc1ccc2c(c1)OCO2)CN1CCc2ccccc2C1 (stereo unspecified),-32,1,42*,-25,0
S=C(Nc1ccc(Cl)cc1)NC1CC2CCC(C1)N2Cc1ccccc1 (stereo unspecified),-24,3,93*,-28,4
SMILES,D2 PAM-1,D2 ag-1,D2 antagonist,D2 PAM-2,D2 ag-2
Cc1ccc(N/C(N)=N/c2nc3c(c(=O)[nH]2)CCCC3)c(C)c1,-7,-1,-10,-1,3
O=C(N/N=C/c1ccccc1OC(F)F)C1=COCCO1,1,1,33*,-3,1
Nc1ccc(C#Cc2ccc3c(=O)c4ccccc4oc3c2)cc1,-9,2,41*,-6,-2
Cc1ccc(C(=O)NC(=S)Nc2ccc3[nH]c(=O)[nH]c3c2)cc1,-12,-1,46*,3,1
Cc1ccc(S(=O)(=O)N2C[C@H]3C(=O)C[C@@H](c4ccccc4)N(S(=O)(=O)c4ccc(C)cc4)[C@H]3C[C@H]2c2ccccc2F)cc1,-8,.,.,.,-6
Cc1ccc(S(=O)(=O)N2CCC(C(=O)N3CC(C)OC(C)C3)CC2)cc1 (stereo unspecified),-12,-1,50*,2,-4
Cc1cc(C)c(S(=O)(=O)N2CCC(N3CCN(Cc4ccccc4)C(=O)C3=O)CC2)c(C)c1,.,0,.,1,.
O=[N+]([O-])c1ccc(S(=O)(=O)c2ccccc2)nc1,-65,0,-8,1,48*
